The structures appear in SMILES notation. About 1,800 (0.62%) of roughly 290,000 compounds were called active. The sample as a whole holds a higher share of actives than the screen did. A number with no mark means an inactive call. Rule as the data show it: active = inhibition above about 50%; inactive = the rest.

The nature of this assay: NOD2 signaling inhibitors, cell-based, luminescence, uHTS, HEK293 (AID 1566). The conditions noted are these: HEK293 NOD2/NF-kB luciferase reporter, at 4 µM, stronger effect = higher value. A general note: In a reporter assay the amount or activity of a reporter protein is the signal.
As usually defined, the inhibition is the drop in the measured response relative to a control, in per cent. Take `COc1ccc(N2C(=O)NC3CC2(C)Oc2ccccc23)cc1` (stereo not drawn): the inhibition was 15.5%.

For the compound `Cc1ccc(C(=O)NCCNc2ccc([N+](=O)[O-])cc2C(F)(F)F)cc1`, the inhibition is 16.4%.

Turning to `Cc1nc2sc(C(c3ccc(Cl)cc3)N3CCN(C(=O)c4ccco4)CC3)c(O)n2n1` (stereo not drawn), the inhibition was 1.9%.

As for `CN1C=CC(=C2C(=O)c3ccccc3C2=O)C=C1`, the inhibition was -99%.

`COC(C[C@H]1O[C@H]1[C@H](O)[C@H](C)OCc1ccccc1)OC`: the inhibition is 9.8%.

In the case of `C[C@H]1O[C@@H](O[C@H]2[C@@H](O)C[C@H](O[C@H]3[C@@H](O)C[C@H](O[C@H]4CC[C@@]5(C)[C@H](CC[C@@H]6[C@@H]5C[C@@H](O)[C@]5(C)[C@@H](C7=CC(=O)OC7)CC[C@]65O)C4)O[C@@H]3C)O[C@@H]2C)C[C@H](O)[C@@H]1O`, the inhibition is 77.7% (active).

For `COCC(=O)Nc1nc2ccc(C)cc2s1`, the inhibition was -98.9%.

In the case of `C=CCn1c(-c2cc3cccc(OC)c3o2)n[nH]c1=S`, the inhibition is -1.5%.

Regarding `COc1ccccc1C(=O)NCCC(=O)NCCOc1ccccc1`, the inhibition is 16.2%.

As to `Cc1ccc(S(=O)(=O)N2CCN(CC(=O)Nc3ccc([N+](=O)[O-])cc3)CC2)cc1C`, the inhibition is -86.3%.

For the compound `Cc1cccc(NC(=O)NCc2ccc3c(c2)cc(C)n3C)c1`, the inhibition is 10.6%.

With `COc1ccc(/C=N/Nc2nnc(-c3ncc[nH]3)c3ccccc23)cc1`, the inhibition is -81.3%.

Turning to `COc1cccc(OC)c1C(=O)Nc1ccc(N2CCN(C(=O)c3ccco3)CC2)cc1`, the inhibition was 0.8%.

Regarding `O=c1[nH]c(C2CCN(S(=O)(=O)Cc3ccccc3)CC2)nc2c1nnn2Cc1ccccc1`, the inhibition is 5%.

Regarding `O=C(CSc1ccc(Cl)cc1)N/N=C/c1ccc([N+](=O)[O-])o1`, the inhibition is 69.6% (active).

For the compound `CC(C)CC(NC(=O)OC(C)(C)C)C(=O)NC(C(=O)N1CCCC1C(N)=O)C(C)C` (stereo not drawn), the inhibition is 4.1%.

As to `COCCCN1C(=O)C(O)=C(C(=O)c2ccco2)C1c1cccc(Br)c1` (stereo not drawn), the inhibition was 7.1%.

Regarding `COc1ccccc1NC(=O)c1cc2n(n1)C(C(F)(F)F)CC(c1ccc3c(c1)OCO3)N2` (stereo not drawn), the inhibition was 35.9%.

In the case of `COc1ccccc1-n1c(SCC(=O)N2CCOCC2)nc2ccccc2c1=O`, the inhibition is 2.8%.

On to `O=C1/C(=C\c2cccc(O)c2O)SC(=S)N1Cc1ccccc1`, for which the inhibition was 7.8%.

Take `Cn1c(=O)c2c(nc(CN3CCN(c4ccccc4F)CC3)n2CCN2CCOCC2)n(C)c1=O`: the inhibition was 9%.

Take `O=C(CSc1ccc(Br)cc1)N1CCOCC1`: the inhibition is 0%.

On to `CC(C)CNC(=O)COC(=O)c1c2c(nc3ccccc13)CCC2`, for which the inhibition is 6.3%.

Regarding `Cc1cccc(N2CCN(C(=O)CCCn3c(=S)[nH]c4cc5c(cc4c3=O)OCO5)CC2)c1C`, the inhibition was 38.2%.

As to `CC(=O)N(c1ccccc1)C1CCCC1`, the inhibition is 16.4%.

On to `COc1ccc(-c2csc(N3CCN(c4cc(C)nc5ccccc45)CC3)n2)cc1OC`, for which the inhibition is 70% (active).

In the case of `CCOc1ccc(CN(C(=O)c2oc3ccccc3c2C)C2CCS(=O)(=O)C2)cc1` (stereo not drawn), the inhibition is -8.4%.

For `Cc1ccc(C2(c3ccc(C)cc3)CC2C(=O)Nc2ccc([N+](=O)[O-])cc2O)cc1` (stereo not drawn), the inhibition is 52.6% (active).

Consider `Cc1ccc2nc(NC(=O)c3ccccn3)sc2c1`, for which the inhibition was 76.3% (active).

Turning to `CCOC(=O)C(=CNc1ccc(C#N)cc1)C(=O)OCC`, the inhibition was 8.2%.

With `O=C(CCc1n[nH]c(=O)[nH]c1=O)N/N=C/c1ccco1`, the inhibition was 11.3%.

For `COc1ccc([N+](=O)[O-])c(S(=O)(=O)c2ccc(Cl)cc2)n1`, the inhibition is 60.3% (active).

Turning to `CCOc1cc(/C=C2\SC(=O)N(CC(=O)Nc3ccccc3F)C2=O)cc([N+](=O)[O-])c1O`, the inhibition is 55.8% (active).

`COCc1cc(=O)[nH]c(Nc2nc3ccc(C)cc3o2)n1`: the inhibition was 62.8% (active).

In the case of `Cc1nc(N2CCN(c3ccccn3)CC2)c2c(C)c(C(=O)Nc3ccc(Cl)cc3)sc2n1`, the inhibition is 15.9%.

With `CN(C)N1C(N)=C(C#N)C(c2ccc(F)cc2)C2=C1CC(C)(C)CC2=O` (stereo not drawn), the inhibition is -11.2%.

For `CCCn1cnnc1CNC(=O)C1CCC(=O)N(CCc2ccc(OC)cc2)C1` (stereo not drawn), the inhibition was -2.5%.

Turning to `O=C(CSc1nc2ccccc2[nH]1)Nc1cccc(S(=O)(=O)N2CCOCC2)c1`, the inhibition was 24.9%.

As to `CC(=O)c1sc(NC(=O)C(C)C)nc1C`, the inhibition is 8.3%.

As to `c1ccc(CNc2nc(NCc3ccccc3)c3ccccc3n2)cc1`, the inhibition was -4.4%.

As to `COc1ccc(N(Cc2cc3cc(OC)ccc3[nH]c2=O)C(=O)c2cccnc2)cc1`, the inhibition is 29.5%.

Turning to `Cc1ccccc1S(=O)(=O)Oc1cccc2c(O)cccc12`, the inhibition was 1.5%.

For the compound `O=C(O)c1cccc(CN2C(=O)S/C(=C/c3ccccc3[N+](=O)[O-])C2=O)c1`, the inhibition was 19.8%.

`O=C(Nc1ccncc1)Nc1cccc(C(F)(F)F)c1`: the inhibition is 18%.

As for `COc1ccc(NS(=O)(=O)/C=C/c2ccccc2)cc1`, the inhibition is 17.1%.

Consider `COc1cc(NCc2ccccc2O)c2ncccc2c1`, for which the inhibition was -106%.

In the case of `COc1ccc(-c2coc3c(C)c4oc(=O)c(CCC(=O)O)c(C)c4cc23)cc1`, the inhibition was 5.8%.

For `Cc1ccc(/C=C(/NC(=O)c2ccccc2)C(=O)NC(Cc2c[nH]c3ccccc23)C(=O)O)cc1` (stereo not drawn), the inhibition was 9.4%.

As for `COc1cccc(C(=O)O/N=C(\C)c2cnccn2)c1`, the inhibition is 4.6%.

Regarding `C(=N\Nc1ccccn1)/c1ccc2c(c1)OCCO2`, the inhibition was -125%.

In the case of `Cc1ccc(-c2csc(N3CCN(CCCn4c(C(F)(F)F)nc5ccccc54)CC3)n2)cc1`, the inhibition is 19.9%.

For `COC(=O)C1(Cc2cc(-c3cccnc3)no2)CCN(C(=O)OC(C)(C)C)CC1`, the inhibition is 15.6%.

As for `CCN(CC)c1ccc2cc(-c3nc4ccccc4[nH]3)c(=O)oc2c1`, the inhibition was -69.7%.

As to `CCN1CCN(C2=C(NS(=O)(=O)c3ccc(Br)cc3)C(=O)c3ccccc3C2=O)CC1`, the inhibition is 50.9% (active).

In the case of `COc1ccc(-c2nsc3c(N4CCCCC4C)ncnc23)cc1` (stereo not drawn), the inhibition is 86% (active).

In the case of `CCn1c(=O)c(C(=O)Nc2ccccc2S(N)(=O)=O)c(O)c2ccccc21`, the inhibition was -12.7%.

Turning to `Cc1ccccc1OCC(=O)Nc1ccc(C(=O)Nc2ccccc2C(=O)O)cc1`, the inhibition was 33.3%.

As to `Cc1ccc(C(=O)O/N=C(\N)c2ccccn2)cc1`, the inhibition was -94.8%.

For `CCOc1cc(/C=C2\C(=N)N3N=C(C)SC3=NC2=O)ccc1OCCOc1cccc(OC)c1`, the inhibition is 7.2%.

In the case of `COc1ccc(OCCSc2nc(C)c(Cc3ccccc3)c(=O)[nH]2)cc1`, the inhibition is 25.5%.

Consider `CC(C)(C)c1ccc(C(=O)OC/C(O)=C(\C#N)c2nc3ccccc3s2)cc1`, for which the inhibition was 30.1%.

In the case of `c1cc[n+](CCC[n+]2ccccc2)cc1`, the inhibition is 11.7%.

Consider `O=C(Nc1ccccc1)Nc1cccc(C(F)(F)F)c1`, for which the inhibition is -38.6%.

Take `COc1ccccc1CNC(=O)N1CCN(c2ccccc2Cl)CC1`: the inhibition was 4%.

With `O=C(Oc1c(Cl)cc(Cl)c2cccnc12)c1cccc([N+](=O)[O-])c1`, the inhibition is 96.1% (active).

Turning to `Cc1ccc(-n2c(C)cc(C(=O)COc3cccnc3[N+](=O)[O-])c2C)cc1`, the inhibition is 30.3%.

Take `O=C1Nc2ccccc2S/C1=C\C(=O)N1CCCC1`: the inhibition was -4%.

With `COc1ccc2oc(=O)c(C(C)=O)cc2c1`, the inhibition was 19.5%.

On to `COC(=O)C1CCN(C(=O)Cc2ccc(Br)cc2)CC1`, for which the inhibition is -8.4%.

On to `CCC(=O)N1CCN(c2nc(C)nc3sc(C)c(C)c23)CC1`, for which the inhibition was 8.8%.

Consider `Clc1ccc(Nc2nc(N3CCOCC3)nc(N3CCOCC3)n2)cc1Cl`, for which the inhibition was 8.7%.

As for `COCCn1c(C)cc(C(=O)COC(=O)c2ccccc2Br)c1C`, the inhibition is 68.7% (active).

As to `Cc1c(NC(=O)c2ccccc2)cccc1[N+](=O)[O-]`, the inhibition is 21.3%.

Regarding `CNC(=S)NC1CC2CCC(C1)N2Cc1ccccc1` (stereo not drawn), the inhibition was 0.2%.

`CCCCc1oc2ccccc2c1C(=O)c1cc(I)c(OCCN(CC)CC)c(I)c1`: the inhibition is 14.9%.

On to `N#C/C(=C(/O)COC(=O)c1ccc(C#N)cc1)c1nc2ccccc2s1`, for which the inhibition is -9.9%.

With `O=C(c1cc(Cl)nc2ccccc12)N(Cc1nnc(-c2ccccc2Cl)o1)C1CC1`, the inhibition was 14.2%.

In the case of `O=C(N/N=C/c1ccc([N+](=O)[O-])o1)C1CCCC1`, the inhibition was 60.2% (active).

In the case of `CCCCCCN1C=CC(=C2C(=O)c3ccccc3C2=O)C=C1`, the inhibition was -6.6%.

In the case of `O=C(O)CSc1ncnc2sc(-c3ccccc3)cc12`, the inhibition was 15.1%.

Consider `O=C(COc1cccc(Cl)c1)Nc1nc(-c2ccc(S(=O)(=O)N3CCOCC3)cc2)cs1`, for which the inhibition is -0.1%.

In the case of `COc1ccc(CCN=C(N)Nc2nc(C)cc(C)n2)cc1`, the inhibition was 8.4%.

Regarding `CCCc1nnc(NC(=O)CCC(=O)N2CCN(Cc3ccc(Cl)cc3)CC2)s1`, the inhibition is 53.2% (active).

On to `O=[N+]([O-])c1ccc(C2OCCO2)cc1CS(=O)(=O)c1ccccc1`, for which the inhibition was -3.4%.

As to `CCN=C1NN=C(c2ccc(C)cc2)CS1`, the inhibition was -71.4%.

Consider `CCOc1ccc(S(=O)(=O)N2CCC(C(=O)N3CCCC3)CC2)cc1C`, for which the inhibition is 24.6%.

In the case of `CCn1c(CNc2ccc(Cl)cc2)nnc1SCC(=O)OC1CCCCC1`, the inhibition was 4.4%.

Turning to `Cc1nn(-c2nc3ccccc3[nH]2)c(N)c1-c1ccccc1`, the inhibition is -163%.

Consider `Cc1nn(C)c(C)c1CCC(=O)N1CCCC(C(=O)c2cccc(OC(C)C)c2)C1` (stereo not drawn), for which the inhibition was 14.2%.

Regarding `CC(=O)NS(=O)(=O)c1ccc(NS(=O)(=O)c2ccc3ccccc3c2)cc1`, the inhibition was 0.7%.

Turning to `COc1cc(C(=O)NCc2ccncc2)cc(OC)c1OC`, the inhibition was 10.3%.

As to `Cc1ccc(CSC2=NCCN2C(=O)c2ccc(S(=O)(=O)N(C)C)cc2)cc1`, the inhibition was -5%.

As for `COC(=O)c1ccccc1NC(=O)CSc1nnc(-c2cccnc2)o1`, the inhibition is -6.6%.

For `COc1ccc(Br)cc1/C=N/NC(=O)c1ccc(COc2ccc3c(c2)CCC3)o1`, the inhibition was -48.8%.

For `Cc1c(C(=O)N2CCN(c3ccccn3)CC2)sc2ncnc(N3CCOCC3)c12`, the inhibition was -1.8%.

For `Cc1oc(-c2ccc(Cl)cc2)nc1CN1CCCC(C(=O)N2CCN(C(=O)c3ccco3)CC2)C1` (stereo not drawn), the inhibition was 50% (active).

In the case of `Cc1oc2c(c1C(=O)O)C(=O)c1ccccc1C2=O`, the inhibition is 19%.

As for `Oc1c(Br)cc(Br)cc1CNc1nccs1`, the inhibition was 57% (active).

Source of the values: PubChem BioAssay AID1566 (Sanford-Burnham Center for Chemical Genomics, 2009).
